This is part of a sample that, as a whole, favours compounds with a hit. Of some 79,000 tested, about 15% had one in any assay. A number with no mark means an inactive call. Active and inactive are the calls of the source. No stated cut-off is given here; in the data, active means growth inhibition above about 70%; inactive means the rest.
How the values were obtained:
[1] = NCI Yeast Anticancer Drug Screen. Data for the rad50 strain (AID 155);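 further: 0% = growth of vehicle-only cultures of the same strain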; conditions: S. cerevisiae rad50 strain growth inhibition, active compounds read high
In short: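 Growth of the mutant yeast was measured after compound exposure and referenced to vehicle-treated cultures.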

[2] = NCI Yeast Anticancer Drug Screen. Data for the mec2-1 strain (AID 157); conditions: S. cerevisiae mec2-1 strain, active compounds read high
In short: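 Growth inhibition is read against vehicle-treated controls after compound exposure of the mec2-1 yeast strain, which is defective in DNA damage repair or cell cycle control.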

[3] = NCI Yeast Anticancer Drug Screen. Data for the sgs1 mgt1 strain (AID 161);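 further: 0% = growth of cultures given vehicle only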; conditions: S. cerevisiae sgs1 mgt1 strain, active compounds read high
In short: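 Compounds are added to genetically altered yeast, and growth is compared with cultures given vehicle alone to give percent inhibition.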

[4] = NCI Yeast Anticancer Drug Screen. Data for the cln2 rad14 strain (AID 165);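 further: 0% = growth equal to vehicle treated cultures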; conditions: S. cerevisiae cln2 rad14 strain, active compounds read high
In short: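 Growth inhibition, relative to vehicle-treated controls, is the read-out. The test organism is a yeast strain with defined genetic alterations, cln2 rad14.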

[5] = NCI Yeast Anticancer Drug Screen. Data for the bub3 strain (AID 167); conditions: S. cerevisiae bub3 mutant strain, active compounds read high
In short: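 Whole-cell yeast assay. The mutant strain was incubated with compounds, and growth inhibition was determined by comparison with vehicle-treated cells.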

[6] = NCI Yeast Anticancer Drug Screen. Data for the mlh1 rad18 strain (AID 175); conditions: S. cerevisiae mlh1 rad18 strain growth inhibition, active compounds read high
In short: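 Cells of a genetically altered yeast strain, deficient in DNA damage repair, were treated with compound. Their growth was then compared with that of vehicle-treated cultures to give inhibition.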

[7] = at 5.0 µM (retest, dose inferred, filed as 0.5)
[8] = at 50.0 µM (retest, dose inferred, filed as 5.0)

SMILES | growth inhibition [1, 7] | growth inhibition [1, 8] | growth inhibition ([1]; at 50.0 µM) | growth inhibition [2, 7] | growth inhibition [2, 8] | growth inhibition ([2]; at 50.0 µM) | growth inhibition [3, 7] | growth inhibition [3, 8] | growth inhibition ([3]; at 50.0 µM) | growth inhibition [4, 7] | growth inhibition [4, 8] | growth inhibition ([4]; at 50.0 µM) | growth inhibition [5, 7] | growth inhibition [5, 8] | growth inhibition ([5]; at 50.0 µM) | growth inhibition [6, 7] | growth inhibition [6, 8] | growth inhibition ([6]; at 50.0 µM)
O=C(NN=C1CCCCC1)c1ccc([N+](=O)[O-])cc1 | -1% | -7% | -0.5% | -17% | -11% | 0.2% | 13% | 9% | 10.6% | -1% | 10% | 37.5% | 19% | 24% | -2.95% | 4% | 7% | 20.2%
COc1ccc(CCCCC(=O)O)cc1O | -155% | -161% | 40.9% | -52% | -54% | 14.1% | -56% | -65% | 29.9% | -57% | -55% | 61.9% | -69% | -80% | 2.5% | -117% | -117% | 28.4%
O=C1OC(CC(=O)c2ccc(Cl)cc2Cl)C(Cl)=C1Cl (stereo not given) | 0% | 20% | 51% | 8% | 32% | 53.4% | 4% | 50% | 93% (active) | 1% | 6% | 78.4% (active) | -7% | 10% | 58.5% | -1% | 41% | 97.3% (active)
COc1cc[c]([Sn]([c]2ccc(OC)cc2)([c]2ccc(OC)cc2)[c]2ccc(OC)cc2)cc1 | 1% | 1% | 80.5% (active) | 6% | 6% | 85.3% (active) | -5% | -5% | 80.8% (active) | -9% | -9% | 85.8% (active) | 6% | 6% | 82.3% (active) | -14% | -14% | 78.8% (active)
Cc1ccc(N2CC3CC4(C)C=CC3(C2)O4)cc1 (stereo not given) | 6% | 8% | 76% (active) | -9% | 1% | 49.7% | 10% | 22% | 79.8% (active) | -22% | 10% | -6.65% | 13% | -3% | 89.5% (active) | 30% | -1% | 50.8%
CC1(c2cccs2)C(C#N)(C#N)C1(C#N)C#N | 17% | 42% | 92.8% (active) | 9% | 44% | 95.8% (active) | 17% | 39% | 96% (active) | -5% | 30% | 98.4% (active) | -4% | 36% | 95.5% (active) | 9% | 47% | 98.5% (active)
O=C1CN(Cc2ccc(Cl)cc2)CC(=O)N2Cc3ccccc3CN12 | 4% | -3% | -16.2% | -4% | -6% | -13.8% | 4% | -13% | -13.2% | -2% | 1% | 5.1% | 6% | 6% | 64.2% | -4% | -3% | -11%
O=[N+]([O-])c1ccccc1Oc1ccc([N+](=O)[O-])c(C(F)(F)F)c1 | -4% | 83% (active) | 80.1% (active) | -2% | 74% (active) | 82.7% (active) | 0% | -24% | 92.5% (active) | -8% | 45% | 45.9% | 2% | 92% (active) | 95.3% (active) | -1% | 90% (active) | 92.7% (active)
Cc1cc(NC(=S)SCc2ccc(F)cc2)c([N+](=O)[O-])cc1C | 57% | 98% (active) | 98.7% (active) | 36% | 99% (active) | 98.8% (active) | 87% (active) | 99% (active) | 98.5% (active) | 19% | 97% (active) | 98.8% (active) | 48% | 92% (active) | 99% (active) | 94% (active) | 98% (active) | 99.1% (active)
NNC(=O)N/N=C(/CC1(O)C(=O)Nc2ccc(Br)cc21)c1ccccc1 (stereo not given) | -1% | 83% (active) | 88.3% (active) | 1% | 66% | 83.8% (active) | -2% | 86% (active) | 89.6% (active) | -5% | 48% | 10.2% | 8% | 91% (active) | 81.3% (active) | 0% | 71% (active) | 93.7% (active)

— PubChem BioAssay (NCI)
